Shown is part of a subset that was picked to be rich in hits.
KDM5B inhibitor: blocks human KDM5B histone demethylase activity. hit rate 2.6% among 220,000. Potency, µM (series often up to 57.7 µM), usual class: inhibitors. KDM5B demethylase, FDH-coupled NADH fluorescence (FDH is formaldehyde dehydrogenase); active = well fitted inhibition curve with a large enough effect; also: nearly all actives have a fitted effect of over 70% in size
Target sequence (Q9UGL1 whole entry, looked up): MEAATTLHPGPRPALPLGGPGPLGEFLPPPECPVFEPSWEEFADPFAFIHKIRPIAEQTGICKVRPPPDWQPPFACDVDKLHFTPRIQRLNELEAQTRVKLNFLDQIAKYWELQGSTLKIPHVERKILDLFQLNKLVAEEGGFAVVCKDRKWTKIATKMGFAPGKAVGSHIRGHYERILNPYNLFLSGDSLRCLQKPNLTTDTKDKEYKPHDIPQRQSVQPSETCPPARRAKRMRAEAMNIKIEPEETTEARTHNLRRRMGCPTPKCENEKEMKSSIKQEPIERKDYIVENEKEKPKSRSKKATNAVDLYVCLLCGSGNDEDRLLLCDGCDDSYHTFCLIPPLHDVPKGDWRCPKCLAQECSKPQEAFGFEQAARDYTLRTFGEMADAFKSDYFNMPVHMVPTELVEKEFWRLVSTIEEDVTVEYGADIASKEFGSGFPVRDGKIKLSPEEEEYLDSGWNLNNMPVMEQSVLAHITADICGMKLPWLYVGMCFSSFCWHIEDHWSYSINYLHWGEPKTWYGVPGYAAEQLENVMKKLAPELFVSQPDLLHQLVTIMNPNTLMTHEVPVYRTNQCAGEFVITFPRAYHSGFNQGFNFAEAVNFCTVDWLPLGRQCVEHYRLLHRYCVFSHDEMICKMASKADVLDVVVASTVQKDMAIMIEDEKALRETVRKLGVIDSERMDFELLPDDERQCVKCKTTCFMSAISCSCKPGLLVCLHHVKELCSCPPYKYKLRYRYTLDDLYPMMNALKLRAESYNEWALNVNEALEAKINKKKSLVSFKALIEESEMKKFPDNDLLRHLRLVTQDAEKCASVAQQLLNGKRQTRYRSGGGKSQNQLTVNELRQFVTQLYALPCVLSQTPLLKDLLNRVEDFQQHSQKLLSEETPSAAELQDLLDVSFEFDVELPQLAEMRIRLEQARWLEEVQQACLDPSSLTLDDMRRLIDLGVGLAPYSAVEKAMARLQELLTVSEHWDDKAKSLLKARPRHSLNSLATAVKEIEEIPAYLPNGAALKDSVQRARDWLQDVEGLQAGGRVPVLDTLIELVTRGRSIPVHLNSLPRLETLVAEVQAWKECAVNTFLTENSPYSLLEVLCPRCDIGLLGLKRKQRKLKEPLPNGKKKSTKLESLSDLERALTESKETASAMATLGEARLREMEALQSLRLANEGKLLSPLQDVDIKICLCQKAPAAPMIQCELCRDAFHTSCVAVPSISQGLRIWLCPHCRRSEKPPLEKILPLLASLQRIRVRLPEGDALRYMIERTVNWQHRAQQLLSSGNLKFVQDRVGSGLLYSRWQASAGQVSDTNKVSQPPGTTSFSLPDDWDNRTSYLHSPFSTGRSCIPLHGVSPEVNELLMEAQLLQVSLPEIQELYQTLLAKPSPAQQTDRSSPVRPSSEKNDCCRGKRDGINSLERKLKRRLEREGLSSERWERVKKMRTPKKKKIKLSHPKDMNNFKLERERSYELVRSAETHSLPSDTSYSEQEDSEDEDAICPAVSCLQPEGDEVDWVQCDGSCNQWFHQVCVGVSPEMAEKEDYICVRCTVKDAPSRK
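Inhibition is measured as reduced NADH fluorescence generation from FDH coupling to formaldehyde release. Truncated KDM5BΔAP at 200 nM final acts on H3K4me3 peptide (12.5 µM in substrate mix) in pH 7.5 HEPES buffer with Tween-20, 30 min, room temperature.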
A number is an active result.

Results for CCc1ccc(S(=O)(=O)N2CCC(Oc3ncccc3C(=O)N3CCOCC3)C2)cc1 (stereo not given) ?
KDM5B inhibitor: inactive

How did Cn1c(SCC(=O)NC2CCCCC2)nnc1-c1cccnc1 do in these assays?
KDM5B inhibitor: inactive

How did Cc1ccc(-n2nnnc2SCc2ncc(-c3ccccc3)o2)c(C)c1 do in these assays?
KDM5B inhibitor: inactive

What do the screens show for `O=C(Nc1cccc(-n2cccn2)c1)C1CCCN(Cc2cccc(F)c2F)C1` (stereo not given)?
KDM5B inhibitor: inactive

How did O=C(NC1CCN(c2nc3ncccc3o2)CC1)c1cccc(Cl)c1 do in these assays?
KDM5B inhibitor: 28µM

Results for O=C(c1ccc(F)cc1)N1CCc2c([nH]c3ccccc23)C1c1ccc(Cl)cc1 (stereo not given) ?
KDM5B inhibitor: inactive

What do the screens show for `COc1ccc(-c2ccc(-c3nc(CC(C)C)no3)cn2)c2cccnc12`?
KDM5B inhibitor: 28.2µM

Results for O=C(Nc1ccc2c(N3CCCCC3)ncnc2c1)C1CCC1 ?
KDM5B inhibitor: inactive

What do the screens show for `O=C(NCc1ccc(F)cc1)c1cc(C2CC2)nc2onc(C3CCNCC3)c12`?
KDM5B inhibitor: inactive

How did O=C(NCc1nnc2ccc(-c3ccccc3)nn12)c1ccc(F)c(F)c1 do in these assays?
KDM5B inhibitor: 28µM

Results for CC1CCC(NC(=O)c2ccc(Cl)nc2)CC1 (stereo not given) ?
KDM5B inhibitor: inactive

Results for CCC(O)c1cc2n(n1)CCCN(C(=O)CCc1ccsc1)C2 (stereo not given) ?
KDM5B inhibitor: inactive

What do the screens show for `Cc1ccc(-c2ccc3nnc(CNC(=O)c4ccc(F)c(F)c4)n3n2)cc1C`?
KDM5B inhibitor: 32µM

What do the screens show for `CN(C)S(=O)(=O)N1CCCC(c2nnc(CN3CCCCC3)n2C)C1` (stereo not given)?
KDM5B inhibitor: inactive

Results for COc1ccc(-c2cc(N3CCCC(NC(=O)c4cccc(OC)c4OC)C3)n[nH]2)cc1 (stereo not given) ?
KDM5B inhibitor: inactive

What do the screens show for `O=C(CSc1ncnc2nc[nH]c12)Nc1ccccc1F`?
KDM5B inhibitor: inactive

What do the screens show for `O=C(O)C1CN(CC2CC2)CCN(C(=O)c2cc(=O)[nH]o2)C1` (stereo not given)?
KDM5B inhibitor: inactive

How did Cc1ccc(CN2CCCCCNC(=O)CC2c2ccccc2)o1 (stereo not given) do in these assays?
KDM5B inhibitor: 28µM

What do the screens show for `COc1cc(Nc2nc(N)c(C(=O)c3cc(C)ccc3C)s2)cc(OC)c1`?
KDM5B inhibitor: inactive

How did O=C(NCc1nc2ccccc2[nH]1)c1cc(-c2cccs2)nc2ccccc12 do in these assays?
KDM5B inhibitor: inactive

Results for COc1ccc(NC(=O)N2CCc3nc(-c4cccc(F)c4)[nH]c3C2)cc1 ?
KDM5B inhibitor: inactive

How did O=C(CN1CC2CC(C1)[C@H]1CCCC(=O)N1C2)NCCc1cccs1 (stereo not given in full) do in these assays?
KDM5B inhibitor: inactive

What do the screens show for `Cc1cc(C)c(CNC(=O)c2nc(-c3ccccc3O)cc3c2ccn3C(C)C)c(=O)[nH]1`?
KDM5B inhibitor: inactive

Results for Cc1ccccc1Cn1c(N2CCN(CC(N)=O)CC2)nc2c1c(=O)[nH]c(=O)n2C ?
KDM5B inhibitor: inactive

What do the screens show for `O=C(c1ccc(Cl)cc1)N1CC2(CCN(Cc3c[nH]c4ccccc34)CC2)Cc2ccccc21`?
KDM5B inhibitor: inactive

What do the screens show for `Cc1ccc(COc2ccc(CNC3CC3)cc2)cc1`?
KDM5B inhibitor: inactive

Results for Cc1ncccc1C(=O)N[C@@H]1CN(c2ncccn2)C[C@H]1CO ?
KDM5B inhibitor: 20µM

Results for COc1ccc(CN2CCOc3nc(-c4ccc(O)c(F)c4)ncc3C2=O)cc1 ?
KDM5B inhibitor: 31.6µM

What do the screens show for `Cc1cnc(CC2CCCNC2)n1C(C)C` (stereo not given)?
KDM5B inhibitor: inactive

What do the screens show for `Cc1cc(=O)[nH]c(NCCNc2nccc(-c3cccnc3)n2)n1`?
KDM5B inhibitor: 31.6µM

Results for CC(C)c1ccc(OCCN)cc1 ?
KDM5B inhibitor: inactive

Results for COc1cccc(Nc2ccc3nnc(-c4cc(OC)ccn4)n3n2)c1 ?
KDM5B inhibitor: 28.2µM

How did Cc1noc(C)c1C(=O)N1CCN(c2cccc(C=O)c2)C(=O)C1 do in these assays?
KDM5B inhibitor: inactive

What do the screens show for `COc1ccc(C(=O)N2[C@@H]3CC[C@H]2CC(NC(=O)c2ccncc2)C3)cc1F` (stereo not given in full)?
KDM5B inhibitor: inactive

What do the screens show for `COc1ccc(-c2cc(C(=O)N3CCOCC3)c3c(C4CCNC4)nn(C)c3n2)cc1` (stereo not given)?
KDM5B inhibitor: 79.4µM

Results for COc1ccc(CCCN2C(=O)O[C@@H]3CN(c4nc(C)cc(C)n4)C[C@@H]32)cc1 ?
KDM5B inhibitor: inactive

Results for CNC(=O)CCn1ncc2cc(OCc3ccccc3-c3cc(F)ccc3OC)ccc21 ?
KDM5B inhibitor: inactive

How did CCOC(=O)c1nn(Cc2ccccc2)c2c1CN(C(=O)CC1C(=O)Nc3ccc(OC)cc31)CC2 (stereo not given) do in these assays?
KDM5B inhibitor: inactive

What do the screens show for `O=C(NCCn1nc(-c2ccc(F)cc2)ccc1=O)c1cccc(C(F)(F)F)c1`?
KDM5B inhibitor: inactive

What do the screens show for `COCCN1C(=O)[C@H]2CN(Cc3ccccc3C(F)(F)F)C[C@H]2C1=O`?
KDM5B inhibitor: inactive

Results for Cc1cn2nc(C(=O)Nc3ccc(C)c(F)c3)cc2c(N(C)Cc2ccccc2)n1 ?
KDM5B inhibitor: inactive

How did O=C(c1cccc(S(=O)(=O)NC2CC2)c1)N1CCN(c2ccccc2O)CC1 do in these assays?
KDM5B inhibitor: inactive

Results for Cc1c(-c2ccc(F)cc2)[nH]c2ccc(CNC(=O)CN3CCOC3=O)cc12 ?
KDM5B inhibitor: 28µM

How did Cc1ccc(Cl)cc1NC(=O)Cn1cccc1-c1nc(-c2ccc(F)cc2)no1 do in these assays?
KDM5B inhibitor: inactive

What do the screens show for `Cc1ccc(SC(=O)c2ccc(Cl)cc2Cl)cc1`?
KDM5B inhibitor: inactive

How did O=C(Cc1noc2ccccc12)N[C@H](C1CCNCC1)C1CC(O)C1 (stereo not given in full) do in these assays?
KDM5B inhibitor: inactive

What do the screens show for `Cc1oc(C(O)c2ccccc2)nc1C(=O)Nc1ccncc1` (stereo not given)?
KDM5B inhibitor: inactive

What do the screens show for `CCS(=O)(=O)c1ccc2oc([C@H]3CCN(Cc4c[nH]c5ccccc45)C3)nc2c1`?
KDM5B inhibitor: 32µM

Results for CC(C)C[C@@H]1N[C@H](C(=O)O)Cc2cn(CC3CC3)c3cccc1c23 ?
KDM5B inhibitor: 31.6µM

What do the screens show for `COc1ccc(C2(C(=O)NC3CCc4n[nH]c(=O)n4CC3)CC2)cc1` (stereo not given)?
KDM5B inhibitor: inactive

What do the screens show for `Cc1cc(C(=O)NCc2ccc(F)cc2)c2c(C3CCCNC3)noc2n1` (stereo not given)?
KDM5B inhibitor: inactive

Results for CSCC(=O)N1C[C@@H](NC(=O)NC2CCCCC2)C[C@H]1C(=O)N[C@H](Cc1c[nH]c2ccccc12)C(N)=O ?
KDM5B inhibitor: inactive

What do the screens show for `O=C(CCC1CCCC1)N1CCc2c([nH]c3ccccc23)C1c1ccc(F)cc1` (stereo not given)?
KDM5B inhibitor: inactive

What do the screens show for `O=C1CC2CCN(Cc3ccc(C(F)(F)F)cc3)CC2CCN1` (stereo not given)?
KDM5B inhibitor: inactive

What do the screens show for `C(=N\Nc1nccc(-c2cccnc2)n1)/c1ccccc1`?
KDM5B inhibitor: inactive

How did CCOc1ccc(-c2ccnc(-c3ncccn3)n2)cc1C(=O)O do in these assays?
KDM5B inhibitor: inactive

What do the screens show for `NS(=O)(=O)c1ccc(CNC(=O)c2ccccn2)cc1`?
KDM5B inhibitor: inactive

How did O=Cc1c(Cl)[nH]c2ccccc12 do in these assays?
KDM5B inhibitor: inactive

What do the screens show for `Cc1ccc(C(c2cccc(Br)c2)c2cn(C)c3ccccc23)s1` (stereo not given)?
KDM5B inhibitor: inactive

Screens: PubChem BioAssay, National Center for Advancing Translational Sciences (NCATS)
